Results: PubChem BioAssay AID504465 (National Center for Advancing Translational Sciences (NCATS), 2011)
In all, about 2,100 compounds went through this assay and about 210 (10%) were called active. Roughly 53% stayed inconclusive and do not appear here. The call rests on the fitted dose curve; in most records, active means well fitted inhibition curve with a large enough effect; inconclusive means small, poorly fitted or top-dose-only effect, or effect the other way; inactive means no such curve, though single readings can be large or run the other way. The list shows a part of the results.

Test: IN Cell qHTS Assay for Inhibitors of the mTORC1 Signaling Pathway in MEF (Tsc2-/-, p53-/-) Cells: Sytravon; further: nearly all actives have a fitted effect of over 60% in size
Conditions: phospho-rpS6 immunofluorescence, 24 h; series mostly up to 38.3 µM
How it was run: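 Immunofluorescence of rpS6 phosphorylation (Ser235/236) in mouse embryonic fibroblasts lacking Tsc2 and p53, after 24 h compound exposure; Hoechst-normalized signal imaged, each well scored as % active cells relative to rapamycin (7.5 nM) and DMSO controls.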
Potency means the concentration at half of the fitted maximal effect.

Potency, active:
N=c1n(CCN2CCCCC2)c2ccccc2n1CC(O)COc1ccc(Cl)cc1Cl (stereo not drawn) 2.61 µM, COc1cc(C(=O)n2nc(C)c(Sc3ccc(Cl)cc3)c2C)cc(OC)c1OC 11.7 µM, O=C(Nc1ccccc1F)c1nc(S(=O)(=O)Cc2ccccc2F)ncc1Cl 2.33 µM, CCCCn1c(=N)n(CCOc2ccccc2OC)c2ccccc21 6.56 µM, COc1ccc(N2CCN(C(=O)C(C)n3nc(C)c4sc5ccccc5c4c3=O)CC2)cc1 (stereo not drawn) 1.85 µM, CCCCCn1c(=N)n(CC(O)COc2cccc(C)c2)c2ccccc21 (stereo not drawn) 2.61 µM, O=S(=O)(c1ccc(-c2csc(=Nc3ccc(OC(F)(F)Cl)cc3)n2CCCO)cc1)N1CCCC1 1.85 µM, CC(C)S(=O)(=O)c1oc(-c2ccc(F)cc2)nc1S(=O)(=O)c1ccc(F)cc1 0.826 µM

Potency, inactive:
COc1cc2cc(CNc3ccc(C)cc3)c(=O)n(CC(=O)Nc3ccc(F)cc3F)c2cc1OC, COc1ccc(Cn2c(C(=O)O)c(CNCc3ccccc3F)c3ccc(OC)cc32)cc1, COc1ccc(C(=O)NCC(c2ccc(Cl)cc2)N2CCCCC2)cc1 (stereo not drawn), COc1ccc(CNC(=O)CCCN2C(=O)CSc3c2c(C)nn3-c2ccccc2)cc1, O=C(Nc1nnc(-c2cc(Cl)ccc2Cl)o1)c1ccc2c(c1)OCCO2, CCCCN1C(=O)C(O)(c2c[nH]c3ccccc23)c2cc(Br)ccc21 (stereo not drawn), Cc1nc2nncn2c(NCc2ccc(Cl)cc2)c1C, COc1ccccc1CN1CCC(CNC(=O)c2cnn(-c3ccccc3Cl)c2C2CCN(C(=O)OC(C)(C)C)CC2)CC1, CN1CCc2c(sc(NC(=O)CSc3ccccc3)c2-c2nc3ccccc3s2)C1, CCOc1ccccc1CNC(=O)CCn1c(=O)c2cccn2c2ccc(F)cc21, CC(=O)c1cccc(NS(=O)(=O)c2ccc3[nH]c4c(c3c2)CCCCC4)c1, Nc1cc(=O)nc(SCC(=O)Nc2ccc(F)cc2)n1-c1ccc(Cl)cc1, COc1cccc(NS(=O)(=O)c2ccc3c(c2)CCCN3C(=O)C2CCC2)c1, CC(C)Oc1ccc(CNC(=O)CCn2c(=O)c3cccn3c3ccc(F)cc32)cc1, Cc1ccc(OCC(=O)NCC2(N3CCN(C)CC3)CCCCC2)cc1, COc1cc(C(=O)N2CCc3c([nH]c4ccccc34)C2c2ccc(C)cc2)cc(OC)c1OC (stereo not drawn), COc1ccc(-c2nn(C)c3sc(C(=O)Nc4cccc(F)c4)cc23)cc1OC, CCc1ccc(C(=O)CC2(O)C(=O)N(Cc3ccc(C)cc3)c3ccccc32)cc1 (stereo not drawn), O=c1c2ccccc2n(Cc2cccc(F)c2)c(=O)n1Cc1ccccc1Cl, COc1ccc(Cn2c(C(=O)O)c(CNCCc3ccco3)c3ccc(OC)cc32)cc1
